High-throughput results as filed in PubChem BioAssay.
Shown are actives, neighbours in structure and some others; about 2.9% of the full set was active somewhere.
PvdQ acylase = P. aeruginosa PvdQ acylase inhibitors, primary screen, biochemical, fluorescence, plate reader and imaging, single point; inhibition, % at 10 µM; purified PvdQ acylase; PvdQ acylase [Pseudomonas aeruginosa LESB58]; 0.063% of 340,000 active; in the data active = inhibition above about 30%, passing the limit was not always enough; inconclusive = no clear call, values can overlap the other calls;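 note: 0% = vehicle neutral wells and 100% = reference inhibitor wells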
Vif inh = HIV Vif self-association inhibitors, primary screen, imaging, HEK293T, single point; inhibition, % at 7.49 µM; HEK293T cells, Vif self-association by quenched fluorescence, 24 h; 0.35% of 340,000 active; in the data active = inhibition above about 50%, passing the limit was not always enough; inconclusive = no clear call, values can overlap the other calls; inactive = below about 31%
Wnt bcat act = Wnt/beta-catenin pathway activators, primary screen, cell-based, plate reader, single point; Wnt/beta-catenin reporter cell assay, activator; activation, % at 9.35 µM; 1.2% of 300,000 active; AID 743398, 2014; in the data active = activation above about 30%, passing the limit was not always enough; inconclusive = no clear call, values can overlap the other calls;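 note: 0% = neutral control wells and 100% = positive control wells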
esBAF inh = Bmi1 luciferase reporter increase in mESCs, primary screen, esBAF inhibitor project, mouse ES cells, Bmi1 luciferase knock-in, single point. reporter increase, % at 12.5 µM. 24 h; 100% = twice the neutral-well signal. AID 602393, 2012. 2% of 350,000 active; in the data active = activation above about 40%; inconclusive = no clear call, values can overlap the other calls;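 note: 0% = median of the plate's neutral control wells and 100% = double that signal; a rise in the Bmi1 reporter signal indicates esBAF inhibition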
N-glyco inh = increase of ERlucT glycosylation luciferase signal, primary screen, N-linked glycosylation inhibitor project, D54 ERlucT cells, luminescence, set 2. reporter increase, % at 12.5 µM. D54 ERlucT glycosylation luciferase reporter, 24 h; percent of 100 nM tunicamycin response. 0.23% of 360,000 active;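 active = mean luciferase reporter signal, scaled so untreated is 0 and the glycosylation-blocking control 100, at or above a set limit in every replicate; inconclusive = mean reaches the limit but not every replicate does; inactive = mean below the limit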;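 note: luciferase carries N-glycosylation sites so blocking glycosylation raises the light; 0% = median of neutral control wells and 100% = median of 100 nM tunicamycin wells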
MITF TRPM1 HTS = activators of MITF-driven TRPM1 promoter reporter, primary screen, cell-based, SK-MEL-5, luciferase, single point. activation, % at 12.5 µM. SK-MEL-5 TRPM1-promoter luciferase, 24 h; % of positive control, neutral wells = 0. AID 588334, 2011. 0.75% of 300,000 active;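 active = mean activation of at least 80% with every replicate also reaching 80%; inconclusive = mean reaches 80% but some replicate falls short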;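 note: 0% = neutral control wells and 100% = parthenolide positive control wells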
* = called active by the depositor; ? = inconclusive; / = not tested or not shown.

SMILES	PvdQ acylase	Vif inh	Wnt bcat act	esBAF inh	N-glyco inh	MITF TRPM1 HTS
COC(=O)c1ccc(NC(=O)Cc2ccc(C)cc2)cc1	-12	19	3	19	0	4
COc1ccc(N=CC2=C(O)CC(C)(C)CC2=O)cc1	-7	0	/	49*	0	32
CC(=O)NCc1ccc(-c2nc3ccccc3s2)cc1	-12	5	14	-13	-13	-1
O=C(NOCc1ccccc1)c1ccc([N+](=O)[O-])cc1	-9	-5	38*	5	-10	31
N#CC(C#N)=C1SC(=Nc2ccccc2)C(=Nc2ccccc2)N1c1ccccc1	-9	1	56*	/	11	3
COC(=O)CSc1nc2cc(C)ccc2cc1C#N	-11	-8	80*	31	-3	75
O=C(CSc1nc2ccccc2s1)c1ccc(O)cc1O	20	-10	0	51*	-2	41
Oc1cccc(Nc2nc(O)c(/C=C3\C=Nc4ccccc43)s2)c1	-9	57*	35*	59*	0	47
C=CCC1(CC=C)CCCN1C(=O)C1CCC(=O)N(CCc2ccccc2)C1 (stereo unspecified)	-10	?	29	9	-4	103*
CCc1ccc(NC(=O)Cn2c(=O)n(CCC(=O)NC3CCN(Cc4ccccc4)CC3)c(=O)c3ccccc32)cc1	8	18	2	3	38*	-30
CN(C)C(=O)C[C@@H]1CC[C@H]2[C@@H](COc3ccc(NC(=O)c4cnccn4)cc3C(=O)N2C)O1	/	/	/	2	/	/
CC(C)c1cn(CC[C@H]2CC[C@H](NC(=O)Nc3cc(Cl)cc(Cl)c3)[C@@H](CO)O2)nn1	/	/	/	4	/	/
c1ccc(CNc2ncnc3c2ncn3C2CCCCO2)cc1 (stereo unspecified)	-15	-12	19	46*	-1	68
O=C(COC(=O)Cn1cnc2ccccc21)Nc1ccc2c(c1)C(=O)c1ccccc1C2=O	3	2	59*	/	10	27
CO[C@H]1CN(C)C(=O)c2cccc(C#N)c2OCC[C@@H]2CC[C@@H](OC)[C@H](CN(C)C(=O)[C@@H]1C)O2	/	/	/	3	/	/
CSc1ccccc1OCc1cc(C(=O)N2CCCC2c2nonc2C)no1 (stereo unspecified)	-10	0	29	11	-5	55
O=C(Nc1ccc2c(c1)OCO2)c1noc2c1CCCC2	-14	18	38*	-3	-11	8
Cc1ccc(NC(=O)c2nnn(-c3cc(C)cc(C)c3)c2N)cc1	1	-13	31*	49*	0	/
NC(=O)c1ccsc1NC(=O)CSc1ccccc1F	-5	-3	25	75*	-1	61
CCCCCCSc1nsc(NC(C)=O)n1	4	37	/	60*	1	67
Cc1noc(C)c1S(=O)(=O)Nc1ccc2c(c1)C(=O)N([C@H](C)CO)C[C@@H](C)[C@@H](CN(C)S(=O)(=O)c1cccs1)O2	/	/	/	4	/	/
O=C(Nc1ccc(F)cc1F)c1cc2ccccc2oc1=O	6	2	50*	20	-7	/
NC(=O)c1sc2nc(-c3ccccc3)ccc2c1N	-8	61*	2	77*	6	27
O=c1[nH]cnc2c1nnn2C1OC(CO)C(O)C1O (stereo unspecified)	/	43	-1	71*	-9	/
COCC(=O)Nc1ccc2c(c1)C(=O)N(C)C[C@H](OC)[C@@H](C)CN(C(=O)Cc1cccnc1)[C@H](C)CO2	/	/	/	-1	/	/
SMILES	PvdQ acylase	Vif inh	Wnt bcat act	esBAF inh	N-glyco inh	MITF TRPM1 HTS
COC(=O)C1CCN(C(=O)c2ccc3nccnc3c2)CC1	-9	-4	0	-5	3	-1
Clc1cccc(CNc2ccn3nc(-c4ccco4)cc3n2)c1	/	/	-2	25	-3	/
Cc1ccc(S(=O)(=O)N[C@H]2CC[C@@H](CCn3cc(-c4cccnc4)nn3)O[C@@H]2CO)cc1	/	/	/	1	/	/
Cc1cccc(NC(=O)c2ccccc2Br)n1	-7	-1	2	37	1	5
C[C@H]1CN([C@@H](C)CO)C(=O)c2cc(NC(=O)CCCN(C)C)ccc2O[C@H]1CN(C)S(C)(=O)=O	/	/	/	-2	/	/
C[C@@H]1CN([C@@H](C)CO)C(=O)c2cc(C#CC3CCCC3)cnc2O[C@H]1CN(C)C(=O)c1ccncc1	/	/	/	10	/	/
COc1ccc(CN(C)C[C@@H]2OCCCC[C@@H](C)Oc3ccc(NC(=O)Cc4ccccc4)cc3C(=O)N([C@H](C)CO)C[C@H]2C)cc1	/	/	/	10	/	/
Cc1ccc(NC(=O)NC(=O)CN2CCN(c3ccc(O)cc3)CC2)c(C)c1	-12	-8	-4	7	-2	-7
C[C@H]1CCCCO[C@@H](CN(C)C(=O)c2ccncc2)[C@@H](C)CN([C@@H](C)CO)C(=O)c2cc(NS(=O)(=O)c3cn(C)cn3)ccc2O1	/	/	/	-4	/	/
Cc1ccc(-n2c(C)cc(C=C(C#N)C#N)c2C)cc1	6	20	25	11	0	9
CCOC(=O)c1c(C)[nH]c(C)c1C(=O)CSc1nnnn1-c1ccccc1	9	/	3	1	0	4
O=C(Nc1ccc2c(c1)OCO2)N1CCCc2ccccc21	-12	-2	36*	?	-3	31
CCOC(=O)c1ccc2nc(C)c(CC)c(Cl)c2c1	-1	9	/	26	-3	22
COc1ccccc1-c1cn(CC[C@@H]2CC[C@H](NC(=O)CCN3CCCCC3)[C@@H](CO)O2)nn1	/	/	/	1	/	/
O=C(Nc1ccc(F)cc1)c1cccc2ccccc12	-14	1	4	25	2	/
CC=Cc1ccc2n(c1=O)C[C@@H]1[C@@H](CO)[C@H](C(=O)NCC3CC3)N(CCC(F)(F)F)[C@H]21 (mixture of isomers)	/	/	/	7	/	/
CNC(=O)C[C@H]1CC[C@@H]2[C@H](COC[C@H](O)CN2C(=O)Nc2cccc(OC)c2)O1	/	/	/	5	/	/
COc1ccc(-n2nc3cc(C)c(N)c(Br)c3n2)cc1	-10	7	3	-1	0	/
C[C@H]1CN([C@@H](C)CO)S(=O)(=O)c2ccc(-c3ccc(C#N)cc3)cc2O[C@H]1CN(C)C	/	/	/	-4	/	/
COc1cc(C(=O)N/N=c2/sc3ccccc3n2C)cc(OC)c1OC	-9	28	0	/	3	-11
CCCc1noc(-c2ccc(-c3ccccc3)cc2)n1	-5	1	39*	33	-9	/
Cc1cc(C(=O)COC(=O)Cc2c(F)cccc2Cl)c(C)n1C	/	-5	11	78*	2	/
